Experimental data published in the supplement of paper PMC6555819.

Legend:
Test in all cases: PBM binding z-score (relative to random genomic background probes); higher = stronger binding; sequences stand for … in GC…GCGATTGACAGCGTAGAATGAAGG
[1] = test system: FXR:RXRa (NR concentration 270 nM, RXRa partner concentration 90 nM)
Method in brief: (§1)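 Scanned fluorescence from custom Agilent 4×180K protein-binding microarrays was regression-normalized. Binding z-scores use random background probes as reference. Ligand-free nuclear receptor dimers were incubated on the arrays for 1 h and detected with antibodies against each partner (one per run).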

[2] = test system: LXRa:RXRa (NR concentration 270 nM, RXRa partner concentration 90 nM)
Method in brief: as §1

[3] = test system: LXRa homodimer (NR concentration 270 nM)
Method in brief: as §1

[4] = test system: LXRb:RXRa (NR concentration 270 nM, RXRa partner concentration 90 nM)
Method in brief: as §1

[5] = test system: LXRb homodimer (NR concentration 270 nM)
Method in brief: as §1

[6] = test system: PPARa:RXRa (NR concentration 270 nM, RXRa partner concentration 90 nM)
Method in brief: as §1

[7] = test system: PPARg:RXRa (NR concentration 180 nM, RXRa partner concentration 90 nM)
Method in brief: as §1

[8] = test system: PPARg:RXRa 270nM:90nM, anti-RXR (NR concentration 270 nM, RXRa partner concentration 90 nM)
Method in brief: as §1

[9] = test system: PPARg:RXRa 30nM:10nM, anti-RXR (NR concentration 30 nM, RXRa partner concentration 10 nM)
Method in brief: as §1

[10] = test system: PPARg:RXRa 90nM:30nM, anti-RXR (NR concentration 90 nM, RXRa partner concentration 30 nM)
Method in brief: as §1

[11] = test system: PPARg:RXRa DBDmut IVT, anti-RXR (DBD mutation: RXRa K156A/R161A, NR concentration 270 nM, RXRa partner concentration 90 nM)
Method in brief: as §1

[12] = test system: PPARg:RXRa IVT, anti-PPARg (NR concentration 270 nM, RXRa partner concentration 90 nM)
Method in brief: as §1

[13] = test system: PPARg DBDmut:RXRa IVT, anti-PPARg (DBD mutation: PPARg1 K132A/R137A, NR concentration 270 nM, RXRa partner concentration 90 nM)
Method in brief: as §1

[14] = test system: PPARg DBDmut IVT, anti-PPARg (DBD mutation: PPARg1 K132A/R137A, NR concentration 270 nM)
Method in brief: as §1

[15] = test system: PPARg homodimer (NR concentration 180 nM)
Method in brief: as §1

[16] = test system: PXR:RXRa (NR concentration 270 nM, RXRa partner concentration 90 nM)
Method in brief: as §1

[17] = test system: PXR homodimer (NR concentration 270 nM)
Method in brief: as §1

[18] = test system: RARa:RXR (NR concentration 270 nM, RXRa partner concentration 90 nM)
Method in brief: as §1

[19] = test system: RARa homodimer (NR concentration 270 nM)
Method in brief: as §1

[20] = test system: RARb:RXRa (NR concentration 270 nM, RXRa partner concentration 90 nM)
Method in brief: as §1

Sequence	PBM binding z-score [1]	PBM binding z-score [2]	PBM binding z-score [3]	PBM binding z-score [4]	PBM binding z-score [5]	PBM binding z-score [6]	PBM binding z-score [7]	PBM binding z-score [8]	PBM binding z-score [9]	PBM binding z-score [10]	PBM binding z-score [11]	PBM binding z-score [12]	PBM binding z-score [13]	PBM binding z-score [14]	PBM binding z-score [15]	PBM binding z-score [16]	PBM binding z-score [17]	PBM binding z-score [18]	PBM binding z-score [19]	PBM binding z-score [20]
AATACAGAGTCACTAGGCCAGAGTAGGTACGAAT	-0.115	-0.0616	-0.358	-0.555	-0.252	0.626	1.31	0.617	0.184	0.718	0.648	1.74	1.31	0.135	0.238	-0.343	-0.0346	-0.415	0.249	0.141
GCTTACGTGTCAAAGGTTATAGCATGAATAGAAT	3.42	3.02	-0.0204	2.94	-0.0977	5.34	9.21	8.05	7.61	9.07	1.72	3.96	0.407	0.944	3.44	2.98	-0.204	4.56	0.318	2.14
CCTAGCAGGCCAATCTGTGTCACTCAAGGCTTGA	-0.0282	-0.198	-0.502	-0.335	-0.193	0.394	-0.0496	-0.118	-0.619	-0.304	2.87	2.13	-1.03	-1.32	-0.244	-0.438	-0.358	-0.217	-0.52	0.211
ATCTCTAGGTAACAAGTTGAGTGAAAGAGAGGAC	0.601	0.354	0.274	0.114	0.76	0.677	1.25	1.76	0.856	1.6	3.42	2.71	1.43	1.04	0.666	0.294	0.569	0.445	1.29	0.64
CCGAGTAGGTTATGGGGCATGCAGGCAACGGTGA	0.144	0.219	-0.12	0.502	-0.337	1.93	3.81	4.62	2.08	4.14	2.71	3.37	-0.039	-0.361	0.867	-0.014	-0.179	0.374	0.0539	1.03
CCGACTGGGGCAGTAAGGTTACCATACCATCCGG	0.252	-0.0103	-0.54	-0.134	-0.789	1.16	1.03	1.17	-0.0768	0.343	2.7	2.69	-1.07	-1.44	0.0978	0.28	-0.0319	0.762	-0.538	1.34
TCATATATGTAAAAGGTGAAAGTCGGTGTGGTAA	0.511	1.25	-0.0169	1.75	0.0133	3.72	5.15	6.15	5.45	7	2.46	2.83	0.873	0.794	1.98	1.21	-0.143	1.85	1.14	1.9
CGTCCTAGGTCATAGGAGGTCAGTGAAGACAGAT	5.53	6.34	3.87	5.18	0.0467	4.91	3.72	4.05	1.4	3.09	3.43	4.34	-0.339	-0.4	2.53	6.01	1.28	4.21	1.08	4.6
GTAACGAGGGCAAGTTGATAGCAGAGTTTGATGG	0.832	0.576	-0.256	0.49	0.052	1.9	1.29	1.19	0.279	0.807	3.49	3.09	0.298	0.937	0.983	0.884	1.23	0.596	0.449	2.58
TCTTGTAGATTAAGCAGGTTAAGAAAGCCTGAGT	0.514	0.349	-0.181	0.403	-0.31	0.868	-0.488	1.37	2.84	2.08	1.64	0.902	0.0777	0.04	-0.0749	0.401	0.0794	0.419	0.0226	0.106
CCTTACGGGTCACGCGGTTATAGCACGACGAGCG	6.26	4.51	0.11	3.64	0.0354	5.65	6.07	6.24	2.58	4.96	4.11	4.96	0.683	0.817	1.05	3.53	-0.0866	4.59	0.82	4.33
GCTGCTAGGTCAAGTGATGGTCAGCTAAAGCTCG	4.09	3.01	0.152	1.9	-0.0819	3.57	2.46	3.13	0.591	2.12	4.64	4.05	0.0181	-0.582	1.55	1.43	-0.69	2.5	-0.171	4.11
CGTCAAAGTTCAAGGTAACGTAACAGAAAGCAGC	6.65	5.73	2.59	3.46	1.01	4.81	4.45	5.18	2.02	3.97	0.893	2.47	1.4	0.701	2.19	4.2	2.44	3.28	1.04	5.17
CGTTCAAGGTCAAGGTCAGTGAAAGAGACTCGAA	8.13	5.69	1.57	5.06	1.66	6.33	6.87	6.8	3.49	5.56	4.65	5.44	0.946	1.3	3.58	5.02	1.3	5.02	1.49	5.9
